# Values joined by “and” are separate entries in the source; they are usually repeats but may differ in a detail not shown here. Equal entries are not always repeated. About 83,000 compounds went through this panel and 20% of them were active in at least one assay; those are over-represented in the sample as a whole.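 Plates (96-well) were seeded with cells, treated with compound at one concentration, and incubated for 48 hours before percent growth was determined.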 Active and inactive are the calls of the source. Rule for the calls: active = growth percent below 10; inactive = the rest.
# Columns and labels:
# Experiment in all cases: NCI-60 one-dose screen, 48 h (100 = growth as untreated, 0 = no growth, -100 = all killed)
# NCI-H23 lung = tested on: NCI-H23 lung
# NCI-H226 lung = tested on: NCI-H226 lung
# NCI-H322M lung = tested on: NCI-H322M lung
# HOP-62 NSCLC = tested on: HOP-62 NSCLC
# NCI-H460 lung = tested on: NCI-H460 lung
# HOP-92 NSCLC = tested on: HOP-92 NSCLC
# NCI-H522 lung = tested on: NCI-H522 lung
# A549/ATCC NSCLC = tested on: A549/ATCC NSCLC
# 786-0 renal = tested on: 786-0 renal
# COLO 205 colon = tested on: COLO 205 colon
# DU-145 prostate = tested on: DU-145 prostate
# K-562 leukemia = tested on: K-562 leukemia
# MALME-3M melanoma = tested on: MALME-3M melanoma
# MDA-MB-231 breast = tested on: MDA-MB-231 breast
# RXF 393 renal = tested on: RXF 393 renal
# SF-268 CNS = tested on: SF-268 CNS
# SF-295 CNS = tested on: SF-295 CNS
# SF-539 CNS = tested on: SF-539 CNS
# UACC-257 melanoma = conditions: 10 µM unless noted
# M14 melanoma = tested on: M14 melanoma
smiles,measurement,setting,value
Cc1cc(N)c2ccccc2[n+]1CCCCCCCCCC[n+]1c(C)cc(N)c2ccccc21,growth,NCI-H23 lung; 10 µM unless noted,5.83% (active) and -29.4% (active)
same,growth,NCI-H226 lung; 10 µM unless noted,13.8% (inactive) and 31.5% (inactive)
same,growth,NCI-H322M lung; 10 µM unless noted,11.2% (inactive) and 41.8% (inactive)
same,growth,HOP-62 NSCLC; 10 µM unless noted,16.3% (inactive) and 25.4% (inactive)
same,growth,NCI-H460 lung; 10 µM unless noted,1.44% (active) and -18.2% (active)
same,growth,HOP-92 NSCLC; 10 µM unless noted,-22.2% (active) and 7.42% (active)
same,growth,NCI-H522 lung; 10 µM unless noted,-8.65% (active) and -8.09% (active)
same,growth,A549/ATCC NSCLC; 10 µM unless noted,29.9% (inactive) and -17% (active)
same,growth,786-0 renal; 10 µM unless noted,18.7% (inactive) and 20.8% (inactive)
same,growth,COLO 205 colon; 10 µM unless noted,-50.2% (active) and -45.7% (active)
same,growth,DU-145 prostate; 10 µM unless noted,31.3% (inactive) and -73.8% (active)
same,growth,K-562 leukemia; 10 µM unless noted,-7.04% (active) and -39.8% (active)
same,growth,MALME-3M melanoma; 10 µM unless noted,-15.7% (active) and 10.5% (inactive)
same,growth,MDA-MB-231 breast; 10 µM unless noted,18.9% (inactive) and 1.88% (active)
same,growth,RXF 393 renal; 10 µM unless noted,-30.2% (active)
same,growth,SF-268 CNS; 10 µM unless noted,23.2% (inactive) and 27.9% (inactive)
same,growth,SF-295 CNS; 10 µM unless noted,-45.6% (active) and 8.47% (active)
same,growth,SF-539 CNS; 10 µM unless noted,-8.43% (active) and -37.4% (active)
same,growth,UACC-257 melanoma,33.5% (inactive) and 5.36% (active)
same,growth,M14 melanoma; 10 µM unless noted,3.53% (active)
O=C(Nc1c(Cl)cccc1Cl)Oc1cccc2cccnc12,growth,NCI-H23 lung; 10 µM,36.5% (inactive)
same,growth,NCI-H23 lung; 100 µM,20.2% (inactive)
same,growth,NCI-H226 lung; 10 µM,66.1% (inactive)
same,growth,NCI-H226 lung; 100 µM,13.9% (inactive)
same,growth,NCI-H322M lung; 10 µM,23.7% (inactive)
same,growth,NCI-H322M lung; 100 µM,25% (inactive)
same,growth,HOP-62 NSCLC; 10 µM,47.5% (inactive)
same,growth,HOP-62 NSCLC; 100 µM,28.8% (inactive)
same,growth,NCI-H460 lung; 10 µM,27.1% (inactive)
same,growth,NCI-H460 lung; 100 µM,9% (active)
same,growth,HOP-92 NSCLC; 10 µM,53.2% (inactive)
same,growth,HOP-92 NSCLC; 100 µM,23.2% (inactive)
same,growth,NCI-H522 lung; 10 µM unless noted,-4.33% [100 µM] (active)
same,growth,A549/ATCC NSCLC; 10 µM,38% (inactive)
same,growth,A549/ATCC NSCLC; 100 µM,18.2% (inactive)
same,growth,786-0 renal; 10 µM,72% (inactive)
same,growth,786-0 renal; 100 µM,31.3% (inactive)
same,growth,COLO 205 colon; 10 µM,52.4% (inactive)
same,growth,COLO 205 colon; 100 µM,92.8% (inactive)
same,growth,DU-145 prostate; 10 µM,82.5% (inactive)
same,growth,DU-145 prostate; 100 µM,49.1% (inactive)
same,growth,K-562 leukemia; 10 µM,11.3% (inactive)
same,growth,K-562 leukemia; 100 µM,11.1% (inactive)
same,growth,MALME-3M melanoma; 10 µM,52.8% (inactive)
same,growth,MALME-3M melanoma; 100 µM,47.5% (inactive)
same,growth,MDA-MB-231 breast; 10 µM,49.5% (inactive)
same,growth,MDA-MB-231 breast; 100 µM,20.4% (inactive)
same,growth,RXF 393 renal; 10 µM,73.3% (inactive)
same,growth,RXF 393 renal; 100 µM,64.4% (inactive)
same,growth,SF-268 CNS; 10 µM,51.4% (inactive)
same,growth,SF-268 CNS; 100 µM,21.7% (inactive)
same,growth,SF-295 CNS; 10 µM,-11.3% (active)
same,growth,SF-295 CNS; 100 µM,19.6% (inactive)
same,growth,SF-539 CNS; 10 µM,28.2% (inactive)
same,growth,SF-539 CNS; 100 µM,22.9% (inactive)
same,growth,UACC-257 melanoma,-8.59% [100 µM] (active)
same,growth,M14 melanoma; 10 µM,40% (inactive)
same,growth,M14 melanoma; 100 µM,12.3% (inactive)
CNC(=O)N/N=C/c1ccc([N+](=O)[O-])o1,growth,NCI-H23 lung; 10 µM unless noted,101% (inactive)
same,growth,NCI-H226 lung; 10 µM unless noted,104% (inactive)
same,growth,NCI-H322M lung; 10 µM unless noted,88.7% (inactive)
same,growth,HOP-62 NSCLC; 10 µM unless noted,102% (inactive)
same,growth,NCI-H460 lung; 10 µM unless noted,109% (inactive)
same,growth,HOP-92 NSCLC; 10 µM unless noted,101% (inactive)
same,growth,NCI-H522 lung; 10 µM unless noted,85.2% (inactive)
same,growth,A549/ATCC NSCLC; 10 µM unless noted,82.3% (inactive)
same,growth,786-0 renal; 10 µM unless noted,111% (inactive)
same,growth,COLO 205 colon; 10 µM unless noted,109% (inactive)
same,growth,DU-145 prostate; 10 µM unless noted,104% (inactive)
same,growth,K-562 leukemia; 10 µM unless noted,96.5% (inactive)
same,growth,MALME-3M melanoma; 10 µM unless noted,112% (inactive)
same,growth,MDA-MB-231 breast; 10 µM unless noted,97.6% (inactive)
same,growth,RXF 393 renal; 10 µM unless noted,115% (inactive)
same,growth,SF-268 CNS; 10 µM unless noted,94.2% (inactive)
same,growth,SF-295 CNS; 10 µM unless noted,107% (inactive)
same,growth,SF-539 CNS; 10 µM unless noted,110% (inactive)
same,growth,UACC-257 melanoma,87.8% (inactive)
same,growth,M14 melanoma; 10 µM unless noted,102% (inactive)
CN=C(N)N/N=C(\C)c1ccc2c(c1)Cc1cc(/C(C)=N/NC(N)=NC)ccc1-2,growth,NCI-H23 lung; 10 µM unless noted,-56.6% (active)
same,growth,NCI-H226 lung; 10 µM unless noted,-61.2% (active)
same,growth,NCI-H322M lung; 10 µM unless noted,-1.93% (active)
same,growth,HOP-62 NSCLC; 10 µM unless noted,-82.7% (active)
same,growth,NCI-H460 lung; 10 µM unless noted,-69.9% (active)
same,growth,HOP-92 NSCLC; 10 µM unless noted,13.5% (inactive)
same,growth,NCI-H522 lung; 10 µM unless noted,-35% (active)
same,growth,A549/ATCC NSCLC; 10 µM unless noted,-17.6% (active)
same,growth,786-0 renal; 10 µM unless noted,-49.7% (active)
same,growth,COLO 205 colon; 10 µM unless noted,-67.1% (active)
same,growth,DU-145 prostate; 10 µM unless noted,-35.5% (active)
same,growth,K-562 leukemia; 10 µM unless noted,-7.26% (active)
same,growth,MALME-3M melanoma; 10 µM unless noted,-65.5% (active)
same,growth,MDA-MB-231 breast; 10 µM unless noted,-33.8% (active)
same,growth,RXF 393 renal; 10 µM unless noted,-21.2% (active)
same,growth,SF-268 CNS; 10 µM unless noted,-61% (active)
same,growth,SF-295 CNS; 10 µM unless noted,-28.1% (active)
same,growth,SF-539 CNS; 10 µM unless noted,-89% (active)
same,growth,UACC-257 melanoma,56.5% (inactive)
same,growth,M14 melanoma; 10 µM unless noted,-85.7% (active)
Oc1c(Br)cc(Cl)cc1C(c1cc(Cl)cc(Br)c1O)C(Cl)(Cl)Cl,growth,NCI-H23 lung; 10 µM unless noted,5.88% (active)
same,growth,NCI-H226 lung; 10 µM unless noted,33.4% (inactive)
same,growth,NCI-H322M lung; 10 µM unless noted,15.2% (inactive)
same,growth,HOP-62 NSCLC; 10 µM unless noted,59.2% (inactive)
same,growth,NCI-H460 lung; 10 µM unless noted,1.1% (active)
same,growth,HOP-92 NSCLC; 10 µM unless noted,-33.5% (active)
same,growth,NCI-H522 lung; 10 µM unless noted,-9.4% (active)
same,growth,A549/ATCC NSCLC; 10 µM unless noted,14% (inactive)
same,growth,786-0 renal; 10 µM unless noted,26.9% (inactive)
same,growth,COLO 205 colon; 10 µM unless noted,59.2% (inactive)
same,growth,DU-145 prostate; 10 µM unless noted,31.1% (inactive)
same,growth,K-562 leukemia; 10 µM unless noted,13.7% (inactive)
same,growth,MALME-3M melanoma; 10 µM unless noted,-0.8% (active)
same,growth,MDA-MB-231 breast; 10 µM unless noted,-11.3% (active)
same,growth,RXF 393 renal; 10 µM unless noted,12% (inactive)
same,growth,SF-268 CNS; 10 µM unless noted,21.9% (inactive)
same,growth,SF-295 CNS; 10 µM unless noted,9.03% (active)
same,growth,SF-539 CNS; 10 µM unless noted,30.8% (inactive)
same,growth,UACC-257 melanoma,33% (inactive)
same,growth,M14 melanoma; 10 µM unless noted,31.4% (inactive)
COc1cc(NS(C)(=O)=O)ccc1Nc1c2ccccc2nc2ccccc12,growth,NCI-H23 lung; 2.5 µM,8.63% (active)
same,growth,NCI-H23 lung; 10 µM,-3.53% (active) [middle of 4 runs]
same,growth,NCI-H226 lung; 10 µM unless noted,-8.63% [2.5 µM] (active)
same,growth,NCI-H322M lung; 10 µM unless noted,83.9% [2.5 µM] (inactive)
same,growth,HOP-62 NSCLC; 10 µM unless noted,18.2% [2.5 µM] (inactive)
same,growth,NCI-H460 lung; 10 µM unless noted,4.6% [2.5 µM] (active)
same,growth,HOP-92 NSCLC; 2.5 µM,9.79% (active)
same,growth,HOP-92 NSCLC; 10 µM,42.5% (inactive) and 10.3% (inactive)
same,growth,NCI-H522 lung; 2.5 µM,43% (inactive)
same,growth,NCI-H522 lung; 10 µM,-47.9% (active) and 4% (active) and 37.2% (inactive)
same,growth,A549/ATCC NSCLC; 2.5 µM,28.1% (inactive)
same,growth,A549/ATCC NSCLC; 10 µM,12.9% (inactive) [middle of 4 runs]
same,growth,786-0 renal; 10 µM unless noted,-3.06% [2.5 µM] (active)
same,growth,COLO 205 colon; 10 µM unless noted,39.7% [2.5 µM] (inactive)
same,growth,DU-145 prostate; 10 µM unless noted,-34.4% [2.5 µM] (active)
same,growth,K-562 leukemia; 2.5 µM,29.2% (inactive)
same,growth,K-562 leukemia; 10 µM,0.97% (active) and 16.8% (inactive) and 23.4% (inactive)
same,growth,MALME-3M melanoma; 2.5 µM,43.4% (inactive)
same,growth,MALME-3M melanoma; 10 µM,-25.4% (active) and 20.4% (inactive) and 25.4% (inactive)
same,growth,MDA-MB-231 breast; 10 µM unless noted,98.2% [2.5 µM] (inactive)
same,growth,RXF 393 renal; 10 µM unless noted,6.88% [2.5 µM] (active)
same,growth,SF-268 CNS; 2.5 µM,35.1% (inactive)
same,growth,SF-268 CNS; 10 µM,25.1% (inactive) [middle of 4 runs]
same,growth,SF-295 CNS; 10 µM unless noted,3.7% [2.5 µM] (active)
same,growth,SF-539 CNS; 10 µM unless noted,-34.3% [2.5 µM] (active)
same,growth,UACC-257 melanoma,5.31% [2.5 µM] (active)
same,growth,M14 melanoma; 10 µM unless noted,8.39% (active) [middle of 4 runs]

# Source: PubChem BioAssay (NCI)
